As usually defined, the Kd is the equilibrium constant for the complex coming apart. A higher Kd goes with weaker binding.
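Further: kd values determined as follow-up on hits from a single-replicate KINOMEscan panel screen.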

The first assay concerns T1, MEK5.
T1 construct: gene MAP2K5
Regarding `Nc1n[nH]c2ncc(-c3ccccc3)cc12` [SB-517081], binding was put at a Kd of 660 nM.

In turn, `Nc1nccc2scc(-c3ccc4c(c3)CCN4C(=O)Cc3ccccc3)c12` [GSK2576924] had a dissociation constant Kd of 530 nM. This Kd and that of the compound before are within 1.5-fold of each other.

Compound `COc1cc2ncn(-c3cc(OCc4ccncc4Br)c(C(N)=O)s3)c2cc1OC` [GW854278] displayed a Kd of 78 nM.

For the compound `COc1cc2nccc(Nc3ccc(OCc4ccc(NC(C)=O)cc4)cc3)c2cc1OC.Cl` [GW440135], binding was put at a Kd of 52 nM.

`COc1cc2ncn(-c3cc(OCCCc4ccccc4)c(C(N)=O)s3)c2cc1OC` [GSK205189] registered a Kd of 280 nM.

In turn, `COc1cc2nccc(Nc3cccc(Oc4ccccc4)c3)c2cc1OC.Cl` [GW284543] gave a Kd of 11 nM. Against the preceding compound, the Kd is about 25-fold lower.

`Cc1ccc(Oc2ccc(Nc3ncnc4cc[nH]c34)cc2C)cn1` returned a Kd of 9 nM.

As to `COc1cccc(-n2cnc3c(N)ncnc32)c1` [SKF-97416], the Kd is 1300 nM.

For `COc1cc2ncn(-c3cc(OCc4ccncc4)c(C(N)=O)s3)c2cc1OC` [GSK336313], the Kd came to 670 nM.

With `COc1cc(Nc2nccc(N3CCC(NC(=O)C4COc5ccccc5O4)C3)n2)cc(OC)c1OC` (centres unmarked) [GSK1379761], binding was characterised by a dissociation constant (Kd) of 180 nM.

`COc1cc2ncn(-c3cc(OCc4ccc(S(C)(=O)=O)cc4)c(C(N)=O)s3)c2cc1OC` [GW869979] gave a Kd of 470 nM.

The next assay relates to MYLK2.
`O=C(Nc1n[nH]c2cc(-c3ccccc3F)ccc12)C1CC1` [SB-733371] displayed a Kd of 110 nM.

`O=C(Nc1n[nH]c2nc(-c3ccccc3)c(Cl)cc12)C1CC1` [SB-734909] came in with a dissociation constant Kd of 150 nM.

With `O=C(Nc1n[nH]c2nc(-c3ccccc3)c(Br)cc12)C1CC1` [SB-708998], the Kd was determined as 60 nM. Compared with the last compound, the Kd is about 2.5-fold lower.
